# Most compounds without a hit are left out; they make up all but 2.8% or so of the library.
# TRPM1 prom inh: inhibitors of MITF-driven TRPM1 promoter in melanoma cells; SK-MEL-5 TRPM1 promoter luciferase, 24 h; actives 0.83% (n = 330,000); inhibition, % at 12.5 µM; AID 488899;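 active = mean inhibition across replicates of 60% or more, whatever share of single replicates reaches that level; inconclusive = some that reach 60%, reason not given; inactive = mean inhibition across replicates below 60%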
# Peg3 prom inh-1: reduces Peg3 promoter-driven luciferase expression in HeLa. HeLa PEG-Prom luciferase reporter, luminescence, overnight. inhibition, % at 20 µM. actives 1.7% (n = 360,000). AID 588405;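 active = inhibition of at least 50% at 20 µM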
# Beta2AR agonist: agonists of human beta-2 adrenergic receptor inducing internalization; Am2.2-beta2AR cells, FAP receptor internalization, flow cytometry; P07550; actives 0.43% (n = 340,000); response, % (concentration not given with the values); AID 504454;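 active = response above a set limit, near 3 SD of response in nonfluorescent compounds, cut at about 42% in these data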
# Target sequence (P07550 whole entry, looked up): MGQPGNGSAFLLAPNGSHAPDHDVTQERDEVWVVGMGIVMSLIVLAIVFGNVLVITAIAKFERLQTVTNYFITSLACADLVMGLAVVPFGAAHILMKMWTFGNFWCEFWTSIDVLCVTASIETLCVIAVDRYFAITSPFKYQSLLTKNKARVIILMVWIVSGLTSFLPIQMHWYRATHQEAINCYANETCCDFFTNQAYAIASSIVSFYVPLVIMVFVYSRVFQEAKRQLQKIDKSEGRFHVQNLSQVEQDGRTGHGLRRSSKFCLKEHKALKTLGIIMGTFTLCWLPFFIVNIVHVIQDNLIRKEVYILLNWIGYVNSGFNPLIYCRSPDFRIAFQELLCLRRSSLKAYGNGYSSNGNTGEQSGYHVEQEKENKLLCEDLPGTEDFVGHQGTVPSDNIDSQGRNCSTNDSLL
# KKLEB tox: counter-screen for CF NF-kB inhibitors: cytotoxicity. KKLEB CF airway cells viability, ATPlite luminescence, overnight; hits give low values; cells stimulated with P. aeruginosa culture filtrate. activity change (cytotoxicity), % at 5 µM. actives 0.36% (n = 360,000);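 active = corrected activity change at or below -50% at 5 µM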
# CF NFkB inh: inhibitors of cystic fibrosis induced NF-kB. actives 0.86% (n = 360,000). AID 588850. KKLEB NF-kB-GFP reporter, PAF-induced, GFP fluorescence overnight. inhibition, % at 5 µM;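 active = at least 50% inhibition at 5 µM, scaled per plate between neutral and stimulator controls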;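 note: PAF is a Pseudomonas aeruginosa culture filtrate used as stimulus; plate controls were PAF-stimulated DMSO wells for no effect and unstimulated DMSO wells for full effect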
# HIF-2a inh: inhibitors of HIF-2a | inhibition, % at 18.8 µM | 786-0 RCC cells HIF-2a reporter, luciferase luminescence, overnight | actives 0.72% (n = 360,000);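 active = inhibition of the luminescence signal of 40% or more relative to plate controls, in a single-dose primary screen at 18.75 µM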
# Peg3 prom inh-2: confirmation of Peg3 promoter inhibitors | shares compounds with Peg3 prom inh-1 | inhibition, % at 20 µM | actives 84% (n = 1,300) | HeLa PEG-Prom luciferase reporter, luminescence, overnight | AID 602417;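 active = at 20 µM dose, 40% or more inhibition averaged across four replicates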
# Numbers without * were called inactive; ? = inconclusive; · = not tested or not shown.
SMILES,TRPM1 prom inh,Peg3 prom inh-1,Beta2AR agonist,KKLEB tox,CF NFkB inh,HIF-2a inh,Peg3 prom inh-2
CN(CC(=O)Nc1ccc(Cl)c(C(F)(F)F)c1)C(=O)c1cc(-c2ccncc2)nc2ccccc12,-5,77*,19,-22,-1,17,92*
Cc1nc(SCC(=O)Nc2ccc(S(=O)(=O)N3CCOCC3)cc2)c2c(C)c(C)sc2n1,29,70*,-2,-26,37,-4,40
CCN1CCN(C(c2ccc(C(F)(F)F)cc2)c2ccc3cccnc3c2O)CC1 (stereo not drawn),66*,55*,29,-33,16,49*,60*
CC(=O)COc1cc2c(-c3cc4ccccc4o3)cc(=O)oc2cc1C,-8,56*,-5,2,-193,4,36
CC1=C(CC[C@@H](C)CO)OC2CC3C4CCC5CC(O)CCC5(C)C4CC(=O)C3(C)C12 (stereo partly drawn),·,65*,21,-17,-7,-31,58*
O=C(NCc1ccc(F)cc1)c1cc(C2CCCCN2C(=O)c2ccc(Cl)cc2)on1 (stereo not drawn),·,10,·,-5,-18,1,·
CC(=O)Nc1cncc(-c2cnn(CC(C)C)c2)n1,·,-33,·,9,-10,-51,·
COc1cccc(/C=N/NC(=O)c2c(C)nc3ccc(Cl)cn23)c1O,70*,56*,5,0,-14,2,71*
COC(=O)[C@]12CCCCC=C1N(CCc1ccc(OC)c(OC)c1)C(=O)[C@H](CC(=O)NCC13CC4CC(CC(C4)C1)C3)C2,·,·,·,·,·,-9,·
Cc1cccc(NC(=O)c2nc[nH]c2C(=O)Nc2ccccc2F)c1,·,5,·,-18,-6,-6,·
COc1ccc2nc(C)cc(SCC(=O)N/N=C/c3c(OC)ccc4ccccc34)c2c1,13,63*,8,-13,-5,4,20
CC(OC(=O)c1nc(Cl)ccc1Cl)C(=O)NCc1ccccc1 (stereo not drawn),·,10,·,2,-1,8,·
CCC(c1ccc(O)c(O)c1)C(CC)c1ccc(O)c(O)c1 (stereo not drawn),1,100*,5,-21,84*,79*,98*
Cc1ccc(C(=O)c2no[n+]([O-])c2C(=O)c2ccc(C)cc2)cc1,79*,107*,42*,-76*,100*,-40,100*
O=C1c2cccc(NCCNCCO)c2C(=O)c2cccc(NCCNCCO)c21,81*,99*,41,13,-82,78*,-2
Cc1ccc(Cn2cc(CN3CC(N4CCSCC4)CS3(=O)=O)nn2)cc1 (stereo not drawn),·,·,·,·,·,12,·
COc1ccc(C(=O)Nc2cccc(C(=O)N/N=C/c3ccc(OC)cc3OC)c2)cc1,54,74*,11,7,-10,58*,77*
COc1cccc(/C=N/NC(=O)c2ccc(-c3ccccc3)cc2)c1O,69*,55*,0,2,2,12,69*
Nc1[nH]c(C(=O)c2ccccc2)c(-c2ccc(Cl)c(F)c2)c1C(=O)NCCc1c[nH]c2ccccc12,·,·,·,·,·,-102,·
COC(=O)[C@]12CCCCC=C1N(Cc1ccc(Cl)cc1Cl)C(=O)[C@H](CC(=O)NCC1CCCCC1)C2,·,·,·,·,·,1,·
CCCN(CCC)CCNC(=O)c1cc2c(-c3ccccc3F)nn(C)c2s1,10,14,7,-4,-16,11,·
CC1CCCCC1NC(=O)C1CCC(CNS(=O)(=O)c2ccc3c(c2)C(C)(C)C(=O)N3C)CC1 (stereo not drawn),·,8,·,17,-26,12,·
CN(C(=O)c1cccc(NC(=O)Cc2ccc(NC(=O)C3CCN(C(=O)C4CC4)CC3)cc2)c1)C1CCCCC1,4,3,-2,-9,19,5,·
CC(=O)Nc1sc(C)c(C)c1C(=O)OCC(=O)Nc1cccc(C)c1,3,90*,9,-27,43,-6,39
CCc1ccn2cc(-c3ccc4c(c3)OCO4)nc2c1,65*,84*,3,-76*,-16,60*,72*
SMILES,TRPM1 prom inh,Peg3 prom inh-1,Beta2AR agonist,KKLEB tox,CF NFkB inh,HIF-2a inh,Peg3 prom inh-2
Cc1ccc(S(=O)(=O)N(C(=O)c2ccncc2)c2ccc(OC(=O)c3ccncc3)c3ccccc23)cc1,11,0,19,0,27,20,·
COc1ccc(NC(=O)C2(C)CCN2CC2CCCCC2)cc1OC (stereo not drawn),·,-2,·,13,-10,-1,·
O=C(Nc1ccc2oc(-c3ccncc3)nc2c1)c1ccc([N+](=O)[O-])o1,72*,102*,13,-20,48,6,98*
Oc1c(I)cc(Cl)c2cccnc12,19,55*,15,-11,7,13,68*
COCCCNCCCOc1ccc(Cl)cc1C(C)(C)C,0,62*,27,-2,4,-1,40
O=C(NCC1CCCCC1)c1cc(-c2cc(F)ccc2OCC2CCCO2)n[nH]1 (stereo not drawn),·,19,·,-21,22,6,·
COc1cc(OC)cc(C2=Cc3ccc(OC)cc3C(CC(C)=O)N2c2ccc(-c3cccs3)cc2)c1 (stereo not drawn),·,·,·,·,·,-17,·
CC1(C(=O)NCc2cccc3ccccc23)CCN1C(=O)C1(c2ccccc2)CC1 (stereo not drawn),·,15,·,6,-6,7,·
CCOc1ccc(CCN2C(=S)N([C@@H](CC(C)C)CN3CCCC3CN3C(=S)NC[C@@H]3Cc3ccc(O)cc3)C[C@@H]2Cc2ccccc2)cc1 (stereo partly drawn),6,-7,10,9,15,-10,·
O=C(Nc1ccccc1C(=O)Nc1nnc(C(F)(F)F)s1)c1ccccc1,-1,59*,23,-53*,50,-12,87*
O=C(O)c1ccccc1Nc1ccccc1,-5,-15,-11,4,-10,2,·
Clc1ccccc1-c1cnc2sc(NCc3ccc4c(c3)OCO4)nn12,·,66*,·,14,9,-4,33
CCC1CCCCN1S(=O)(=O)c1ccc(C(=O)N(CCCN(C)C)c2nc3cc4c(cc3s2)OCO4)cc1 (stereo not drawn),23,59*,18,-23,26,-5,70*
O=C(O)CN1C(=O)/C(=C\c2ccccc2OCc2ccc(Cl)cc2Cl)SC1=S,3,55*,0,11,-20,66*,65*
CC(=O)C[C@@H]1SC[C@H](c2ccccc2)N1S(=O)(=O)c1ccc(C)cc1,·,·,·,·,·,-8,·
Clc1ccccc1/C=C/c1nc(-c2ccccn2)no1,?,61*,2,-38,6,63*,47*
COc1ccc(-c2ccc3[nH]c4c(c3c2)CCN2C[C@@H]([C@H](C)O)[C@@H](N(C)C(=O)Nc3cc(Cl)cc(Cl)c3)C[C@@H]42)cc1,·,64*,·,1,1,9,61*
O=C(c1ccco1)N1CCN(c2ncnc3c2[nH]c2ccc(Br)cc23)CC1,-6,73*,29,3,-42,16,85*

# Screening data deposited in PubChem by several laboratories.
